Assay results: PubChem BioAssay (Tox21)
Records with an inconclusive call do not appear. Unmarked numbers belong to inactive results. The source made the active and inactive calls. Calls follow the shape of the dose curve; as a rule, active = well fitted curve in the direction sought with a large enough effect in the repeat runs; inconclusive = weak or mixed curves; inactive = no such curve, though single readings can be large; an effect the other way counts as inactive or inconclusive.

Assay: Caspase-3/7 induction in HepG2 cells by small molecules, qHTS assay (AID 1346978); also: nearly all actives have a fitted effect of over 15% in size
Conditions: HepG2 caspase-3/7 activation, Caspase-Glo luminescence, 17 h; series mostly up to 92.4 µM; caspase activation: at the top concentration
In short: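 Wild-type HepG2 cells (2,000/well) were settled 5 h at 37 C, 5% CO2, then exposed to compounds in DMSO for 17 h. Caspase-3/7 activity was read by luminescence 30 min after adding Caspase-Glo 3/7 reagent at room temperature.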
% is scaled to controls: 0 for no effect and ±100 for the full control effect.

In the case of `Sc1nc(S)nc(S)n1`, the “caspase activation” value is reported as 0.0934% [at 42.5 µM].

Point of comparison: `Cc1cc(C)c(C)c(O)c1`, “caspase activation” value -0.129%. Against it:
- COc1ccc(/C=C/S(=O)(=O)NC(=O)c2ccc(C)cc2Cl)cc1 — lower, -1.4%

Assay: Caspase-3/7 induction in CHO-K1 cells by small molecules, qHTS cell viability counter screen (AID 1346979); also: nearly all actives have a fitted effect of over 35% in size; also: potency is read from the fitted curve at half-maximal effect
Conditions: CellTiter-Fluor fluorescence, 17 h; series mostly up to 92.4 µM; activity change, negative = cytotoxicity: at the top concentration
In short: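 Wild-type CHO-K1 cells were seeded at 1,500 per well, rested 5hr at 37 C, then exposed to compounds in DMSO. After 16hr, CellTiter-Fluor reagent was added and fluorescence read 1hr later as the viability measure.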

Point of comparison: `CC(C)CCCCCOC(=O)CS`, “activity change, negative = cytotoxicity” value 0.4%. Against it:
- C=C[Si]1(C)O[Si](C)(C=C)O[Si](C)(C=C)O[Si](C)(C=C)O1 (centres undefined) — lower, -0.116%
- Cc1ccccc1CCO — higher, 6.86%
- N#Cc1ccc(CC(=O)c2cccc(C(F)(F)F)c2)cc1 — lower, -0.606%
- Cc1cc(N)n(-c2ccccc2)n1 — higher, 7.06%
- COc1cc(CNC(=O)CCCC/C=C/C(C)C)ccc1O — lower, -9.94%
- CC(CN=Cc1ccccc1O)N=Cc1ccccc1O (centres undefined) — lower, -0.667%
- COc1ccc(C(=O)c2ccc(C)cc2)c(O)c1 — lower, -10.1%
- Cc1c(N=C=O)cccc1N=C=O — lower, -0.0134%
- Clc1nc2ccccc2nc1Cl — lower, -11.8%
- Cc1ccc2ccccc2c1[N+](=O)[O-] — higher, 0.97%
- C[C@H]1C[C@H]2[C@@H]3CCC4=CC(=O)C=C[C@]4(C)[C@@]3(F)[C@@H](O)C[C@]2(C)[C@@]1(O)C(=O)COP(=O)(O)O — lower, -0.83%
- O=C(O)c1cc(C(=O)O)cc([N+](=O)[O-])c1 — higher, 10.4%
- Cc1cc(SC2=C(O)C[C@@](CCc3ccc(N)cc3)(C(C)C)OC2=O)c(C(C)(C)C)cc1CO — lower, -11.4%
- CCCCCC1CCC(=O)O1 (centres undefined) — higher, 3.5%
- Cc1cc(C)c(C)c(O)c1 — higher, 9.34%
- COc1ccc(/C=C/S(=O)(=O)NC(=O)c2ccc(C)cc2Cl)cc1 — lower, -2.05%

With `Nc1ccccc1Nc1ccccc1` the Potency was 27.4 µM (active).

Point of comparison: `CCc1c(C)[nH]c2c1C(=O)C(CN1CCOCC1)CC2` (centres undefined), “activity change, negative = cytotoxicity” value 1.5% [at 42.5 µM]. Against it:
- CC(C)(C(=O)O)c1ccc(C(O)CCCN2CCC(C(O)(c3ccccc3)c3ccccc3)CC2)cc1 (centres undefined) — higher, 4.9% [at 42.5 µM]
- COc1ccc(CN(CCN(C)C)c2ncccn2)cc1 — higher, 7.68% [at 42.5 µM]
- O=C(C1CCCCC1)N1CC(=O)N2CCCc3ccccc3C2C1 (centres undefined) — lower, -1.77% [at 42.5 µM]
- Nc1ncnc2c1ncn2[C@@H]1O[C@H](CO)[C@@H](O)[C@H]1O — lower, -0.786% [at 42.5 µM]
- Cc1ccc(S(=O)(=O)NC(=O)NC2CCCC2)cc1 — higher, 11.3% [at 42.5 µM]
- c1ccc(CCNc2nc(-c3ccccc3)cs2)cc1 — lower, -1.54% [at 42.5 µM]
- CCc1ccc(C(=O)C(C)CN2CCCCC2)cc1 (centres undefined) — lower, 1.44% [at 42.5 µM]
- O=C(OC1C[C@H]2CC[C@@H](C1)[N+]21CCCC1)C(O)(c1ccccc1)c1ccccc1 (some centres undefined) — higher, 10.4% [at 42.5 µM]
- CCN(CC)CC(=O)OCC(=O)[C@@]1(O)CC[C@H]2[C@@H]3CCC4=CC(=O)CC[C@]4(C)[C@H]3[C@@H](O)C[C@@]21C — higher, 9.38% [at 42.5 µM]
- CCOCCn1c(N2CCCN(C)CC2)nc2ccccc21 — lower, -0.785% [at 42.5 µM]
- C[C@H](CN1CCCC1)C(=O)c1ccc(C(F)(F)F)cc1 — higher, 1.54% [at 42.5 µM]
- Sc1nc(S)nc(S)n1 — lower, -0.99% [at 42.5 µM]
